Experimental findings from the supplement of paper PMC10849652 are described below.

Holding throughout (assay): log2 fold change, soluble protein after heating vs DMSO (PISA); higher = thermal stabilisation; K562 cells, 10 uM, 30 min; active = over 0.2 and 3.5 SD of the protein, either way, in both replicates (recomputed)
Compound in experiment [1]: CC1=C(C=C(C=C1)NC(=O)C2=CC(=CC=C2)C(C)(C)C#N)NC3=CC4=C(C=C3)N=CN(C4=O)C
A digest of the protocol:
(§1)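 K562 cells at 2×10^6 cells/mL were treated with 10 μM compound for 30 min. Aliquots were heated for 3 min across 48°C-58°C, pooled, and extracted in PBS with 0.5% NP-40 at 4°C; soluble protein was the supernatant after 21,000xg for 90 min. Soluble protein was quantified by TMTpro 16plex LC-MS/MS with channel sums equalised, and reported as log2 fold change in thermal stability against DMSO controls, with values from duplicates.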

Compound in experiment [2]: CC1=C(C=C(C=C1)NC(=O)C2=CC(=CC=C2)N(C)C)NC(=O)C3=CC=C(C=C3)O
The essentials: as §1

Compound in experiment [3]: CC1=CC=C(C=C1)SC2=C3C=C(SC3=CN=C2)C(=O)N
A digest of the protocol: as §1

Compound in experiment [4]: CC1=NC(=CC=C1)C2=C(N=C(N2)C(C)(C)C)C3=CC4=NC=CN=C4C=C3
The essentials:
as §1

Compound in the next experiment: CCCCN(Cc1ccc(C(=O)NO)cc1)C(=O)Nc1ccccc1 [Nexturastat A]
A digest of the protocol:
as §1

Compound in another experiment: CCCS(=O)(=O)Nc1ccc(F)c(C(=O)c2c[nH]c3ncc(-c4ccc(Cl)cc4)cc23)c1F [vemurafenib]
The essentials: as §1

Compound in experiment [5]: CCCS(=O)(=O)Nc1ccc(F)c(C(=O)c2c[nH]c3ncc(Cl)cc23)c1F
The essentials:
as §1

Compound in experiment [6]: CCCc1cc(C)[nH]c(=O)c1CNC(=O)c1cc(-c2ccnc(N3CCN(C)CC3)c2)cc2c1cnn2C(C)C
The essentials:
as §1

Compound in another experiment: CCN(CC)Cc1ccc2cc(COC(=O)Nc3ccc(C(=O)NO)cc3)ccc2c1 [givinostat]
A digest of the protocol:
as §1

Compound in another experiment: CCN(CCCOc1ccc2c(Nc3cc(CC(=O)Nc4cccc(F)c4)[nH]n3)ncnc2c1)CCOP(=O)(O)O [barasertib]
The essentials: as §1

Compound in experiment [7]: CC[C@@H]1C(=O)N(C)c2cnc(Nc3ccc(C(=O)NC4CCN(C)CC4)cc3OC)nc2N1C1CCCC1
A digest of the protocol: as §1

Compound in another experiment: CC[C@@H]1C(=O)N(C)c2cnc(Nc3ccc(C(=O)N[C@H]4CC[C@H](N5CCN(CC6CC6)CC5)CC4)cc3OC)nc2N1C(C)C [volasertib]
The essentials: as §1

Compound in experiment [8]: CC[C@H](C)N1C=C(C2=C(C=C(C=C21)C3=CN=C(C=C3)N4CCNCC4)C(=O)NCC5=C(C=C(NC5=O)C)C)C
A digest of the protocol: as §1

Compound in the next experiment: CC[C@H](C)[C@@H](C(=O)N[C@@H]([C@@H](C)O)C(=O)N[C@@H](CC(C)C)C(=O)[C@]1(CO1)C)NC(=O)[C@H]([C@@H](C)CC)N(C)C(=O)C [epoxomicin]
A digest of the protocol: as §1

Compound in experiment [9]: CCn1c(C(=O)N(C2CC2)C2CC2)cc2c3c(ncn3C)c(Nc3cc(C)n(C)n3)nc21
The essentials:
as §1

Compound in experiment [10]: CCn1cc(-c2ccnc3[nH]c(-c4cccc(CN(C)C)c4)cc23)c(-c2ccc(NC(=O)N(C)C)cc2)n1
The essentials: as §1

Compound in experiment [11]: CN(C)CC(=O)Nc1ccc2[nH]c(=O)c3ccccc3c2c1
The essentials: as §1

Compound in the next experiment: CN(CCOC1=CC=C(C=C1)C[C@H]2C(=O)NC(=O)S2)C3=CC=CC=N3 (racemic) [rosiglitazone]
The essentials: as §1

Compound in experiment [12]: CN1C2=C(C3=C1C(=O)N(N=C3)CC4=CC(=CC=C4)N)SC(=C2)S(=O)C
A digest of the protocol: as §1

Compound in experiment [13]: CN1CCC(CNc2ccc3ncc(-c4cccc(OC(F)(F)F)c4)n3n2)CC1
The essentials: as §1

The full data set covers some 7,900 targets. This sample favours those with a hit. About 0.6% of all pairs of compound and target were hits. Values without a mark were called inactive.

UniProt Q06609, sequence (Q06609 whole entry, looked up): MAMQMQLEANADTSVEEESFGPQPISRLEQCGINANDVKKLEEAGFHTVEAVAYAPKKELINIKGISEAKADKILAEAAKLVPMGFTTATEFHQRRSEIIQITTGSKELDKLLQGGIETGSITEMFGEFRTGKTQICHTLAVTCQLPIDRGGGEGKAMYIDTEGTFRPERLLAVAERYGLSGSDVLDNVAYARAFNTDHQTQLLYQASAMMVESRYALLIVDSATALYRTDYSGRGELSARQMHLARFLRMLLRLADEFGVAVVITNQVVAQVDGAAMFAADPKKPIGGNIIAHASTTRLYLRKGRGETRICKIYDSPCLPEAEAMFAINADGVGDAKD
UniProt Q9P2N5, sequence (Q9P2N5 whole entry, looked up): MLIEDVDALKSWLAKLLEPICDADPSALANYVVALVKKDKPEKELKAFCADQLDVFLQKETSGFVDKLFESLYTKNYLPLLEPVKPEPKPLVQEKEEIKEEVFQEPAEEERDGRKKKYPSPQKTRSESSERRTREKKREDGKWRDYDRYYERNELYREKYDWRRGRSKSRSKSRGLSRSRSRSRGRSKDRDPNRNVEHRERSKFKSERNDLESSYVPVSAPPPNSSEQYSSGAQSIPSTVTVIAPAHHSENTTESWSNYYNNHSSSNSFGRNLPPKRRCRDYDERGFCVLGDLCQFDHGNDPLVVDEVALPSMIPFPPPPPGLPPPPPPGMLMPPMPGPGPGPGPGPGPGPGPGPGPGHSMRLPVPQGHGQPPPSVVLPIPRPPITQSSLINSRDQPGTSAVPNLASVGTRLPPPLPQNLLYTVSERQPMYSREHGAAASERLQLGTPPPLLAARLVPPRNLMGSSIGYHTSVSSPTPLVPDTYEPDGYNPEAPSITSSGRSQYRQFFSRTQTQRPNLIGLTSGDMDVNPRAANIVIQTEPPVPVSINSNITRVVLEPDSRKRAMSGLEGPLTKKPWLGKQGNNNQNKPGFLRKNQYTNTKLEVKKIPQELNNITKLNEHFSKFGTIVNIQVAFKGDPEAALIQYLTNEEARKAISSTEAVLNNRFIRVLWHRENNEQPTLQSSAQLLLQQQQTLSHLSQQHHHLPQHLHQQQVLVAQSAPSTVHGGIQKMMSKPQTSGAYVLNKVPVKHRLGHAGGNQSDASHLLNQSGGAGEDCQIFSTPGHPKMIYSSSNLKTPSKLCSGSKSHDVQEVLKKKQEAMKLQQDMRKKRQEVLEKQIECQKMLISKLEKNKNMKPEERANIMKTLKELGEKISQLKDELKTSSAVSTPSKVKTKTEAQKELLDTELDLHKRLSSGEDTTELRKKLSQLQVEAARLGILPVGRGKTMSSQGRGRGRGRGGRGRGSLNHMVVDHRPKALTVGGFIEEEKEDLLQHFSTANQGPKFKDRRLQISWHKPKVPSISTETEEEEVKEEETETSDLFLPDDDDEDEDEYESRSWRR
UniProt Q96DM3, sequence (Q96DM3 whole entry, looked up): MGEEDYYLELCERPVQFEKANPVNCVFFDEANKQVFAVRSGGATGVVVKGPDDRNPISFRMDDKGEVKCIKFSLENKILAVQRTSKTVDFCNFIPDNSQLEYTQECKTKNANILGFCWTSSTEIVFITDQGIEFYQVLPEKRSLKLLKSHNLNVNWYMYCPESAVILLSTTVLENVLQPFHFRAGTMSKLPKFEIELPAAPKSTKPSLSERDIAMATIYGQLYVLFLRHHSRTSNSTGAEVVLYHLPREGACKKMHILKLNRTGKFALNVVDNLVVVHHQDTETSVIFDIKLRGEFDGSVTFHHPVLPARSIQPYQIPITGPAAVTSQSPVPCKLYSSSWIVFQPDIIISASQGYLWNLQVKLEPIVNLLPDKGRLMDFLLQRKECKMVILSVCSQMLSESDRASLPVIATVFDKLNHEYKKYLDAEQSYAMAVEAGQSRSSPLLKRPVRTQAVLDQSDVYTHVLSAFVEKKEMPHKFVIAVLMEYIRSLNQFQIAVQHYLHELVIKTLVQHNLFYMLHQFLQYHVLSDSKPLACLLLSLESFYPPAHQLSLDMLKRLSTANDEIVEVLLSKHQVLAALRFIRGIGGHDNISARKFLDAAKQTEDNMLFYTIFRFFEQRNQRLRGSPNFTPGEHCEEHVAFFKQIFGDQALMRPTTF

On to RAD51 (UniProt Q06609), for which the log2 fold change is -0.012 in [1]; -0.017 in experiment [2]; -0.042 in experiment [3]; -0.052 in experiment [4]; 0.001 with Nexturastat A; 0.02 in the experiment with vemurafenib. In addition, the log2 fold change was -0.048 in experiment [5]; 0.032 in [6]; 0.179 with givinostat; 0.016 in the experiment with barasertib; 0.013 in experiment [7]; 0.113 with volasertib. Further, the log2 fold change is 0.026 in experiment [8]; 0.157 in the experiment with epoxomicin; -0.029 in experiment [9]; -0.011 in [10]; -0.024 in experiment [11]; -0.016 with rosiglitazone. For the same target, the log2 fold change in experiment [12] was -0.075; in experiment [13], 0.051.

Take RMC1 (UniProt Q96DM3): the log2 fold change in experiment [1] was 0.037; in [2] it was 0.001; in experiment [3], -0.051; in experiment [4] it was 0.024; with Nexturastat A it was -0.031; with vemurafenib, 0.061. The log2 fold change was 0.031 in [5]; 0.021 in [6]; -0.013 in the experiment with givinostat; 0.039 with barasertib; -0.192 in experiment [7]; -0.416 (active) in the experiment with volasertib. Further, the log2 fold change in experiment [8] was 0.095; in the experiment with epoxomicin it was -0.025; in experiment [9], -0.041; in [10] it was 0.042; in experiment [11] it was -0.023; with rosiglitazone it was 0.005. For the same target, the log2 fold change in experiment [12] is -0.039; in experiment [13], -0.146.

As for RAC3 (UniProt P60763), the log2 fold change was 0.025 in experiment [1]; -0.021 in experiment [2]; 0.084 in [3]; -0.004 in [4]; -0.042 in the experiment with Nexturastat A; 0.006 with vemurafenib. The log2 fold change in experiment [5] is -0.006; in [6], -0.044; in the experiment with givinostat, -0.037; in the experiment with barasertib, -0.015; in experiment [7], 0.039; in the experiment with volasertib, 0.075. Besides, the log2 fold change in [8] was -0.082; with epoxomicin, -0.008; in experiment [9] it was 0.051; in experiment [10] it was -0.149; in experiment [11] it was 0; in the experiment with rosiglitazone, 0. Further, the log2 fold change in experiment [12] is -0.095; in [13] it was 0.035.

Take RBM27 (UniProt Q9P2N5): the log2 fold change was 0.031 in experiment [1]; -0.008 in experiment [2]; 0.01 in experiment [3]; -0.018 in experiment [4]; 0.025 with Nexturastat A; -0.008 in the experiment with vemurafenib. Further, the log2 fold change in [5] was 0.09; in experiment [6], 0.041; with givinostat, 0.013; with barasertib it was 0.009; in experiment [7] it was -0.141; with volasertib, -0.296 (active). The log2 fold change in experiment [8] is 0.014; with epoxomicin it was 0.014; in experiment [9] it was -0.11; in experiment [10] it was 0.001; in experiment [11], 0.027; in the experiment with rosiglitazone, 0.055. For the same target, the log2 fold change was -0.013 in experiment [12] and -0.068 in experiment [13].
